Experimental data taken from PubChem BioAssay (Tox21).
Results filed as inconclusive are left out. Where a call stands in place of a potency, no number is given. Active and inactive are the calls of the source. Unless noted, calls follow the shape of the dose curve; as a rule, active = well fitted curve in the direction sought with a large enough effect in the repeat runs; inconclusive = weak or mixed curves; inactive = no such curve, though single readings can be large; an effect the other way counts as inactive or inconclusive.

Experiments:
[1] = qHTS assay to identify aromatase inhibitors - cell viability counter screen (AID 743084);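 also: cells stimulated with testosterone during compound exposure; nearly all actives have a fitted effect of over 55% in size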
[2] = target: Aryl hydrocarbon receptor (Homo sapiens) (UniProt P35869); assay: qHTS assay to identify small molecule that activate the aryl hydrocarbon receptor (AhR) signaling pathway (AID 743085); also: nearly all actives have a fitted effect of over 15% in size; also: potency is read from the fitted curve at half-maximal effect;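 as to activation: HG2L7.5c1 human HepG2 liver cells with stably integrated DRE-driven firefly reporter; series mostly up to about 70 µM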
In short: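 Steps: seed HepG2-AhR-luc cells; allow 5 h at 37C; pin-transfer test compound or vehicle; incubate 24 h at 37C; add viability dye (30 min, 37C) and read fluorescence; add luciferase substrate (30 min, RT) and read luminescence.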

[3] = qHTS assay to identify small molecule that activate the aryl hydrocarbon receptor (AhR) signaling pathway - cell viability counter screen (AID 743086);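 also: HepG2 liver cells carrying the AhR DRE luciferase reporter; series mostly up to about 70 µM; nearly all actives have a fitted effect of over 45% in size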
In short: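 Cytotoxicity counter screen: CellTiter-Fluor signal (30 min, 37 C) in 4000 HepG2 cells/well carrying the DRE-luciferase reporter, following 24 h compound exposure at 37 C.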

[4] = target: Peroxisome proliferator-activated receptor gamma (Homo sapiens) (UniProt P37231); assay: qHTS assay to identify small molecule agonists of the peroxisome proliferator-activated receptor gamma (PPARg) signaling pathway (AID 743094; active = well fitted activation curve with a large enough effect in the signal ratio in the repeat runs, not every such curve was filed as active; the % refers to the signal ratio)
In short: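 HEK293H PPARg-bla cells, 5 h settle at 37C/5% CO2; compound (DMSO) 17 h, 37C; B/G FRET substrate 1 h RT; fluorescence intensity read-out. qHTS format.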

[5] = target: Peroxisome proliferator-activated receptor gamma (Homo sapiens) (UniProt P37231); assay: qHTS assay to identify small molecule antagonists of the peroxisome proliferator-activated receptor gamma (PPARg) signaling pathway (AID 743191; calls by dose curve; also: series mostly up to about 63 µM; nearly all actives have a fitted effect of over 30% in size)
In short: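 Beta-lactamase reporter under UAS control in HEK293H PPARg-bla cells; compound treatment 17 h at 37C. Read-out: fluorescence intensity after 1 h room-temperature incubation with LiveBLAzer B/G FRET substrate.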

[6] = qHTS assay to identify small molecule antagonists of the peroxisome proliferator-activated receptor gamma (PPARg) signaling pathway - cell viability counter screen (AID 743194); also: nearly all actives have a fitted effect of over 55% in size
In short: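 Viability was measured as CellTiter-Glo luminescence in GeneBLAzer PPARg UAS-bla HEK293H cells. These cells had been exposed 17 h at 37 C to compounds together with rosiglitazone at 50 nM final, with the beta-lactamase readout taken in the same wells.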

[7] = qHTS assay for small molecule agonists of the antioxidant response element (ARE) signaling pathway (AID 743202; active = well fitted activation curve with a large enough effect in the signal ratio in the repeat runs, not every such curve was filed as active; the % refers to the signal ratio)
In short: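 Beta-lactamase reporter activity, read as fluorescence intensity, reflects ARE/Nrf2 pathway induction in HepG2 cells after 16 h compound exposure at 37 C; substrate loading was 2 h at room temperature.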

[8] = qHTS assay for small molecule agonists of the antioxidant response element (ARE) signaling pathway - cell viability counter screen (AID 743203; calls by dose curve; also: nearly all actives have a fitted effect of over 55% in size)
In short: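 Luminescence read-out (CellTiter-Glo, 30 min at room temperature) measured cell viability in the same wells as the ARE beta-lactamase reporter. HepG2 ARE-bla cells were treated with compounds for 16 hrs at 37C/5% CO2.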

[9] = qHTS assay for small molecule activators of the heat shock response signaling pathway (AID 743210; active = well fitted activation curve with a large enough effect in the signal ratio in the repeat runs, with a control signal flat, not every such curve was filed as active; the % refers to the signal ratio;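 also: HeLa cells with beta-lactamase reporter driven by heat shock elements; series mostly up to about 63 µM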)
In short: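 Fluorescence from a cleaved B/G FRET substrate (2.5 h, room temp) reports HSE-driven beta-lactamase in HeLa cells treated 5 h at 37 C with DMSO-dissolved compounds.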

[10] = qHTS assay to identify small molecule agonists of the peroxisome proliferator-activated receptor delta (PPARd) signaling pathway - cell viability counter screen (AID 743211); also: nearly all actives have a fitted effect of over 55% in size
In short: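 Viability of GeneBLAzer PPARd UAS-bla HEK293H cells was assessed after 17 h compound incubation at 37C, using CellTiter-Glo reagent added after the reporter read and luminescence recorded 30 min later.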

[11] = target: Peroxisome proliferator-activated receptor delta (Homo sapiens) (UniProt Q03181); assay: qHTS assay to identify small molecule agonists of the peroxisome proliferator-activated receptor delta (PPARd) signaling pathway (AID 743212; calls by dose curve)
In short: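 Steps: seed PPARd-bla HEK293H cells; incubate 5 h, 37 C, 5% CO2; add compounds in DMSO; incubate, 37 C; add LiveBLAzer B/G FRET substrate; hold 2 h at room temperature; measure fluorescence.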

[12] = qHTS assay to identify small molecule antagonists of the peroxisome proliferator-activated receptor delta (PPARd) signaling pathway - cell viability counter screen (AID 743213); also: nearly all actives have a fitted effect of over 50% in size
In short: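 Viability counter-screen, qHTS format: PPARd-bla HEK293H, L165041 300 nM final, 17 h compound exposure at 37 C, CellTiter-Glo luminescence after 30 min RT.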

[13] = target: Peroxisome proliferator-activated receptor delta (Homo sapiens) (UniProt Q03181); assay: qHTS assay to identify small molecule antagonists of the peroxisome proliferator-activated receptor delta (PPARd) signaling pathway (AID 743215; active = well fitted inhibition curve with a large enough effect in the signal ratio in the repeat runs, not every such curve was filed as active; the % refers to the signal ratio;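 also: cells stimulated with agonist L165041 at 300 nM final during compound exposure; series mostly up to about 62 µM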)
In short: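 HEK293H GeneBLAzer PPARd UAS-bla reporter cells; cpd + L165041 300 nM final, 17 h 37 C; LiveBLAzer B/G FRET substrate 2 h RT; fluorescence intensity read-out. Antagonist mode.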

[14] = qHTS assay to identify small molecule agonists of the farnesoid-X-receptor (FXR) signaling pathway - cell viability counter screen (AID 743218); also: nearly all actives have a fitted effect of over 45% in size
In short: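 Luminescence from CellTiter-Glo, read after 30 min at RT, reports viability of GeneBLAzer FXR-UAS-bla HEK 293T cells treated 16 h with compounds in the wells used for the beta-lactamase reporter.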

[15] = qHTS assay to identify small molecule antagonists of the farnesoid-X-receptor (FXR) signaling pathway - cell viability counter screen (AID 743221; active = well fitted cell-killing curve with a large enough effect in the repeat runs, not every such curve was filed as active; also: nearly all actives have a fitted effect of over 50% in size)
In short: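 Quantitative HTS of the Tox21 10K library run in parallel with the beta-lactamase reporter read. HEK 293T cells carrying a UAS-driven bla reporter got compound and 50 uM CDCA (final) for 16 h; ATP-based luminescence followed.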

[16] = qHTS assay for small molecule activators of the heat shock response signaling pathway - cell viability counter screen (AID 743209); also: nearly all actives have a fitted effect of over 50% in size
In short: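 HSE-bla HeLa; 1500 cells/well; overnight 37 C, 5% CO2; compound 5 h 37 C; LiveBLAzer B/G substrate 2.5 h RT; CellTiter-Glo 30 min RT; luminescence.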

[17] = target: Bile acid receptor (Homo sapiens) (UniProt Q96RI1); assay: qHTS assay to identify small molecule antagonists of the farnesoid-X-receptor (FXR) signaling pathway (AID 743217; active = well fitted inhibition curve with a large enough effect in the signal ratio in the repeat runs, not every such curve was filed as active; the % refers to the signal ratio)
In short: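 Read-out: beta-lactamase FRET fluorescence (LiveBLAzer B/G substrate, 2 h, room temperature) in GeneBLAzer FXR-UAS-bla HEK 293T cells. Compounds were co-dosed with 50 uM chenodeoxycholic acid (final) and incubated 16 h at 37 °C.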

[18] = target: Vitamin D3 receptor (Homo sapiens) (UniProt P11473); assay: qHTS assay to identify small molecule agonists of the vitamin D receptor (VDR) signaling pathway (AID 743222; calls by dose curve)
In short: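 Beta-lactamase reporter readout (LiveBLAzer B/G FRET, 2 h RT) in VDR-bla cells after 16 h compound treatment at 37C, 5% CO2; cells pre-incubated 4 h before pin transfer of DMSO solutions.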

[19] = target: Bile acid receptor (Homo sapiens) (UniProt Q96RI1); assay: qHTS assay to identify small molecule agonists of the farnesoid-X-receptor (FXR) signaling pathway (AID 743220; active = well fitted activation curve with a large enough effect in the signal ratio in the repeat runs, not every such curve was filed as active; the % refers to the signal ratio)
In short: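 FXR-UAS-bla HEK 293T cells carrying a UAS-driven beta-lactamase reporter were plated for 5 h at 37C/5% CO2, then exposed to DMSO-dissolved Tox21 10K compounds for 16 h at 37C. A LiveBLAzer B/G FRET substrate was loaded for 2 h at room temperature before fluorescence reading.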

[20] = target: Vitamin D3 receptor (Homo sapiens) (UniProt P11473); assay: qHTS assay to identify small molecule antagonists of the vitamin D receptor (VDR) signaling pathway (AID 743223; active = well fitted inhibition curve with a large enough effect in the signal ratio in the repeat runs, not every such curve was filed as active; the % refers to the signal ratio)
In short: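 Fluorescence from LiveBLAzer B/G FRET substrate, read after 2 h at room temperature, reflects beta-lactamase reporter activity in VDR-bla cells treated 16 h at 37C with compounds and agonist 1alpha,25-dihydroxyvitamin D3 (3 nM final).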

Chain of Bile acid receptor (Homo sapiens) (Q96RI1 whole entry, looked up): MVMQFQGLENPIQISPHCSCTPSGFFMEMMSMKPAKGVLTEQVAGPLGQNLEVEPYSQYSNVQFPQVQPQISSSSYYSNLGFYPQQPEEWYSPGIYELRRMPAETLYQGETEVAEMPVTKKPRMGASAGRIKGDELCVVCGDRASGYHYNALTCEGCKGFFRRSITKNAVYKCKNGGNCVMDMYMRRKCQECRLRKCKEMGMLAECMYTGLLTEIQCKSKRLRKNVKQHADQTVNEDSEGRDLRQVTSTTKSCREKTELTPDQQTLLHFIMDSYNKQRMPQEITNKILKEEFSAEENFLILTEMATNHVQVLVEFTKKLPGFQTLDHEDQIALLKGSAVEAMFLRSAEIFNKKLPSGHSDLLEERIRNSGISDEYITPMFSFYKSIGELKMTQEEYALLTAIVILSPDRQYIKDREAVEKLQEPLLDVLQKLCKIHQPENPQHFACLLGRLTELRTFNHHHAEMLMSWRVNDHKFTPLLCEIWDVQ
Chain of Vitamin D3 receptor (Homo sapiens) (P11473 whole entry, looked up): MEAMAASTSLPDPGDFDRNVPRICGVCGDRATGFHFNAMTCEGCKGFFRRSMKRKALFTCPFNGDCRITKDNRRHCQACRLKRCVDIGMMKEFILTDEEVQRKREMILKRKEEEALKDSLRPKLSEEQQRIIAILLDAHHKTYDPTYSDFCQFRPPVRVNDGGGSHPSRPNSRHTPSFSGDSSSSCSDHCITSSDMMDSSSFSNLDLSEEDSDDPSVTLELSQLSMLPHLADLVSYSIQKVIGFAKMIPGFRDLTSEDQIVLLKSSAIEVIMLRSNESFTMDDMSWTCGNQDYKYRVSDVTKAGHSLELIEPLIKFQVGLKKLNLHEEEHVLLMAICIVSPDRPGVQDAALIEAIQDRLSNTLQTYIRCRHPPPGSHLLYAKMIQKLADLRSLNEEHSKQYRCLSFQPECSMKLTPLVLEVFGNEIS
Chain of Peroxisome proliferator-activated receptor delta (Homo sapiens) (Q03181 whole entry, looked up): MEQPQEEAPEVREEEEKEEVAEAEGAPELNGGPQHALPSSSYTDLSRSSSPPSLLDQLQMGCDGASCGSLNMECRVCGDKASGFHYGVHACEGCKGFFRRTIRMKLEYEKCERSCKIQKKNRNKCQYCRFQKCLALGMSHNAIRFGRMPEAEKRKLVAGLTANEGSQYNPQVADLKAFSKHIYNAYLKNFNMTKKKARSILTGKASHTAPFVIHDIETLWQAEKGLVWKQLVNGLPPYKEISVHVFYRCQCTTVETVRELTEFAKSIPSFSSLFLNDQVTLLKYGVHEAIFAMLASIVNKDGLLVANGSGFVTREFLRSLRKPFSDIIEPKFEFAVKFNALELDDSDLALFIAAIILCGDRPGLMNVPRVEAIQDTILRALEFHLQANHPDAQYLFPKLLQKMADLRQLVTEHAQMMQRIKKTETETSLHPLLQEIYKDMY
Chain of Peroxisome proliferator-activated receptor gamma (Homo sapiens) (P37231 whole entry, looked up): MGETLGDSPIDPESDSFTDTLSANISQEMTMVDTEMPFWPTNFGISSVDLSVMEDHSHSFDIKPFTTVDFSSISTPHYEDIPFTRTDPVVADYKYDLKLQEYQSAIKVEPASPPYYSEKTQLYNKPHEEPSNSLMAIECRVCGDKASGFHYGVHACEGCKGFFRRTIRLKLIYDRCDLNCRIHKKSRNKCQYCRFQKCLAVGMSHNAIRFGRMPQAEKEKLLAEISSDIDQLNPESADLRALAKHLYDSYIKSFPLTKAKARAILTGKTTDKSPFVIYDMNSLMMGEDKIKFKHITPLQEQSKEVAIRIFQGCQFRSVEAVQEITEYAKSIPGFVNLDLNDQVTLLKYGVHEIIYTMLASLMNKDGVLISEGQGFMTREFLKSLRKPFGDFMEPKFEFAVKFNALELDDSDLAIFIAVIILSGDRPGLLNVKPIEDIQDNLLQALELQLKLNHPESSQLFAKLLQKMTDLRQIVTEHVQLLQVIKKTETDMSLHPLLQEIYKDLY
Chain of Aryl hydrocarbon receptor (Homo sapiens) (P35869 whole entry, looked up): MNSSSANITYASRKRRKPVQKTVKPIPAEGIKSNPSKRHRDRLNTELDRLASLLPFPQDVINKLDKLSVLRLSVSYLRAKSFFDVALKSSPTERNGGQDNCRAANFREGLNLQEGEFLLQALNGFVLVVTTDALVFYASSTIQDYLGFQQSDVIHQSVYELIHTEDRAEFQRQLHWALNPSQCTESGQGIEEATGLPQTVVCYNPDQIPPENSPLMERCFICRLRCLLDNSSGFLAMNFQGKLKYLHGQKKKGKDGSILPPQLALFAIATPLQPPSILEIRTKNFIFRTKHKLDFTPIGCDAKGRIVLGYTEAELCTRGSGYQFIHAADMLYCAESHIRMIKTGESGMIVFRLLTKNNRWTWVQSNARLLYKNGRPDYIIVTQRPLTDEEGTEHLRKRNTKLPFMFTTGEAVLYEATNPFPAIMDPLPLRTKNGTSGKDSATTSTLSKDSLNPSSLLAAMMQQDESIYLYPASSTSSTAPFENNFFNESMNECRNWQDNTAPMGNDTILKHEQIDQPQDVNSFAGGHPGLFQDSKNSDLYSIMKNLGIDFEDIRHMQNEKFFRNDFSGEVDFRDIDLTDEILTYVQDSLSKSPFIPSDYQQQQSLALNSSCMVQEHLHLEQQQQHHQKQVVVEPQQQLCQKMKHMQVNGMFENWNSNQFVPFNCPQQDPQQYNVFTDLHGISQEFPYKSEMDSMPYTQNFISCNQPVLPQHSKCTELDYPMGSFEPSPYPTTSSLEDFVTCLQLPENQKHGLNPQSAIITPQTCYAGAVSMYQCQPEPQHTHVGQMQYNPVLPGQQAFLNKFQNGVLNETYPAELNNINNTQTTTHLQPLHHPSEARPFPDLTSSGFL

| Compound | Potency [1] | Potency [2] | Potency [3] | Potency [4] | outcome [5] | outcome [6] | Potency [7] | outcome [8] | outcome [9] | outcome [10] | outcome [11] | outcome [12] | outcome [13] | outcome [14] | outcome [15] | Potency [16] | outcome [17] | outcome [18] | outcome [19] | outcome [20] |
| --- | --- | --- | --- | --- | --- | --- | --- | --- | --- | --- | --- | --- | --- | --- | --- | --- | --- | --- | --- | --- |
| C#CCN[C@@H]1CCc2ccccc21 | inactive | inactive | inactive | inactive | inactive | inactive | inactive | inactive | inactive | inactive | inactive | inactive | inactive | inactive | inactive | – | – | – | – | – |
| COC(=O)CCCCC(=O)O | inactive | inactive | inactive | inactive | inactive | inactive | inactive | inactive | inactive | inactive | inactive | inactive | inactive | – | inactive | – | – | – | – | – |
| C=CCCCC | inactive | inactive | inactive | inactive | inactive | inactive | – | inactive | inactive | inactive | – | inactive | inactive | inactive | inactive | inactive | – | – | – | – |
| CCC(=O)CC | inactive | inactive | inactive | inactive | inactive | inactive | inactive | inactive | inactive | – | – | inactive | inactive | inactive | inactive | inactive | inactive | inactive | – | – |
| CC(=O)c1cc(C)oc1C | inactive | inactive | inactive | inactive | inactive | inactive | inactive | inactive | – | inactive | inactive | – | inactive | inactive | inactive | inactive | – | inactive | – | – |
| OCC1(CO)COCOC1 | inactive | inactive | inactive | inactive | inactive | inactive | inactive | inactive | – | inactive | – | – | – | inactive | inactive | – | inactive | – | inactive | – |
| CC(=O)C(C)O (stereo unspecified) | inactive | inactive | inactive | inactive | inactive | inactive | inactive | inactive | inactive | inactive | inactive | inactive | inactive | inactive | inactive | – | inactive | inactive | – | inactive |
| CC1=NN(c2ccc(S(=O)(=O)O)cc2)C(=O)C1 | inactive | inactive | inactive | inactive | inactive | inactive | inactive | inactive | – | inactive | – | inactive | – | inactive | inactive | inactive | – | inactive | – | – |
| CN(C)CCCO[C@@H]1[C@H]2OC(C)(C)O[C@H]2O[C@@H]1C(O)CO (stereo partly specified) | inactive | inactive | inactive | inactive | inactive | inactive | inactive | inactive | inactive | inactive | – | inactive | – | – | inactive | inactive | – | inactive | – | inactive |
| CCC(C)C(=O)OCCc1ccccc1 (stereo unspecified) | inactive | inactive | inactive | inactive | inactive | inactive | inactive | inactive | inactive | inactive | inactive | inactive | – | inactive | inactive | – | – | – | – | – |
| CC(=O)O[C@H]1C[C@@H]2CC[C@@]1(C)C2(C)C | inactive | inactive | inactive | inactive | inactive | inactive | inactive | inactive | inactive | inactive | – | inactive | – | – | inactive | – | inactive | inactive | inactive | – |
| O=Cc1cc2ccccc2o1 | inactive | inactive | inactive | inactive | inactive | inactive | – | inactive | inactive | inactive | inactive | inactive | inactive | inactive | inactive | inactive | – | inactive | – | inactive |
| CO/N=C(/C(=O)N[C@@H]1C(=O)N2C(C(=O)[O-])=C(C[n+]3ccn4ncccc43)CS[C@H]12)c1nsc(N)n1 | inactive | inactive | inactive | inactive | inactive | inactive | inactive | inactive | – | inactive | inactive | inactive | inactive | – | inactive | inactive | – | – | – | – |
| COc1c2occc2c(OC)c2c(=O)cc(C)oc12 | inactive | 114 nM (active) | inactive | inactive | inactive | inactive | inactive | inactive | inactive | inactive | – | – | – | – | inactive | inactive | inactive | inactive | inactive | – |
| CCCCOCC(C)O (stereo unspecified) | inactive | inactive | inactive | inactive | inactive | inactive | – | inactive | inactive | inactive | – | inactive | – | inactive | inactive | inactive | – | inactive | – | – |
| CC(C)=CCC[C@@](C)(O)[C@H]1CC=C(C)CC1 | inactive | inactive | inactive | inactive | inactive | inactive | inactive | inactive | – | inactive | inactive | inactive | inactive | – | inactive | inactive | – | inactive | – | inactive |
| Cc1ccc(C)c([N+](=O)[O-])c1 | inactive | inactive | inactive | inactive | inactive | inactive | – | inactive | inactive | inactive | inactive | inactive | inactive | inactive | inactive | inactive | – | inactive | – | – |
| CN(C)CCN(C)CCO | inactive | inactive | inactive | inactive | inactive | inactive | – | inactive | inactive | inactive | – | inactive | – | – | inactive | inactive | inactive | inactive | inactive | inactive |
| CCCCCC(C)O (stereo unspecified) | inactive | inactive | inactive | inactive | inactive | inactive | inactive | – | inactive | inactive | – | inactive | inactive | – | inactive | inactive | – | inactive | – | inactive |
